Measurements taken from the supplement of paper PMC7156485.
Several values for one entry are separate records, joined by “and”; a condition that tells them apart may be missing. Identical values can stand only once. ± gives the standard deviation of the averaged measurements.

Legend:
Conditions in all cases: concentration: 10 µM; 24 h
HCC1569 [1] = test: cell number relative to DMSO (% of DMSO); higher = more cells (less growth inhibition / toxicity)
How it was run: (§1)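 Compounds were applied at 10 µM for 24 h at 37 °C, in triplicate, to HCC1569 and TDF cells. The cells were then fixed and stained for H1.0, and nuclei were counterstained with DAPI. Nuclear H1.0 intensity or cell number is reported relative to the plate control as a percent, taking the median of replicates. Smoothing for positional effects was applied to HCC1569 values only.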

TDF [2] = test: as above
How it was run: as §1

TDF [3] = test: H1.0 immunofluorescence intensity relative to DMSO (% of DMSO); higher = stronger H1.0 induction, active = 120 or more
How it was run: as §1

HCC1569 [4] = test: H1.0 immunofluorescence intensity relative to DMSO (% of DMSO); higher = stronger H1.0 induction, active = 140 or more
How it was run: as §1
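For H1.0 immunofluorescence intensity relative to DMSO in this document: TDF is a line of transformed human dermal fibroblasts of mesenchymal origin.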
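For cell number relative to DMSO in this document: TDF denotes transformed human dermal fibroblasts of mesenchymal origin.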

SMILES | cell number (HCC1569 [1]) | cell number (TDF [2]) | H1.0 immunofluorescence intensity (TDF [3]) | H1.0 immunofluorescence intensity (HCC1569 [4])
CCCCCCCC/C=C\CCCCCCCC(=O)NCC(=O)O [[(9Z)-9-octadecenoylamino]acetic acid] | 99.2 | 100 | 96.9 (inactive) | 100 (inactive)
O=[N+]([O-])c1cccc2cn[nH]c12 [7-Nitroindazole] | 105 | 109 | 90.5 (inactive) | 92.6 (inactive)
c1ccc(-c2n[nH]c3c2oc2ccccc23)cc1 | 101 | 103 | 94.2 (inactive) | 126 (inactive)
CCCCCCCCCCCCCCCCn1cc[n+](Cc2ccccc2)c1C.[I-] [eEF-2 Kinase Inhibitor, NH125] | 36.6 | 38.9 | 152 (active) | 101 (inactive)
COc1cc2c(Nc3ccc(Br)cc3F)ncnc2cc1OCC1CCN(C)CC1 [Vandetanib] | 54.4 | 65.4 | 108 (inactive) | 142 (active)
CCCCCCCCCCCCCCCC(=O)OC1C(SC)OC(C(NC(=O)C2CC(CCC)CN2C)C(C)Cl)C(O)C1O.Cl (configuration not stated) [Clindamycin palmitate.HCl] | 96.5 | 101 | 93.3 (inactive) | 106 (inactive)
CC(C)(C)c1nc2c3cc[nH]c(=O)c3c3cc(F)ccc3c2[nH]1 [JAK Inhibitor I] | 99.8 | 99.5 | 90.3 (inactive) | 126 (inactive)
Cc1ccc(C(=O)c2ccc(CC(=O)O)n2C)cc1 [Tolmetin] | 101 | 99 | 104 (inactive) | 104 (inactive)
NC(=O)OCC(COC(N)=O)c1ccccc1 [Felbamate] | 111 ± 15 | 109 ± 1.2 | 97 (inactive) | 93.1 (inactive)
C=CCc1ccc(O)c(-c2ccc(O)c(CC=C)c2)c1 [Honokiol] | 100 | 107 | 81 (inactive) | 101 (inactive)
OCCC#Cc1nc(-c2ccc(F)cc2)c(-c2ccncc2)n1CCCc1ccccc1 | 91.8 | 105 | 82.7 (inactive) | 111 (inactive)
COc1cccc(C(=O)NCCN2CCN(c3ccc(Cl)cc3)CC2)c1 | 101 | 109 | 94.5 (inactive) | 92.3 (inactive)
O=c1[nH]nc(Sc2ncc([N+](=O)[O-])s2)n1-c1ccc2c(c1)OCCO2 | 58.3 and 32.2 | 90.9 and 81.2 | 103 (inactive) and 102 (inactive) | 137 (inactive) and 134 (inactive)
CN(C)CCCN1c2ccccc2Sc2ccc(Cl)cc21.Cl [Chlorpromazine hydrochloride] | 88.5 | 64.4 | 135 (active) | 144 (active)
O=Cc1c2[nH]c3ccccc3c2cc2[nH]c3ccccc3c12 [6-Formylindolo [3,2-B] carbazole] | 101 | 99 | 91.4 (inactive) | 100 (inactive)
Nc1nc(Cl)nc2c1ncn2C1OC(CO)C(O)C1O (configuration not stated) [2-Chloroadenosine] | 99.3 | 119 | 87.8 (inactive) | 89 (inactive)
CCCCCCCCCCCCCCC(C(=O)O)=C(C)C(=O)O [Chaetomellic acid A] | 102 | 93.6 | 104 (inactive) | 100 (inactive)
NC(=NCc1ccccc1)NC(=O)c1nc(Cl)c(N)nc1N [Benzamil] | 99.9 | 99.9 | 98.7 (inactive) | 112 (inactive)
